Values joined by “and” are separate entries in the source; they are usually repeats but may differ in a detail not shown here. Equal entries are not always repeated. Records with an inconclusive call do not appear. More than one record can exist for a structure, and the calls need not agree. Active and inactive are the calls of the source. Calls follow the shape of the dose curve; as a rule, active = well fitted curve in the direction sought with a large enough effect; inconclusive = small, poorly fitted or top-dose-only effect, or another doubt; inactive = no such curve, though single readings can be large; an effect the other way counts as inactive or inconclusive.

The values that follow come from PubChem BioAssay (NCATS).

The nature of assay [1]: Viability qHTS for spleen associated tyrosine kinase inhibitor (SYKi) naive MV4-11 cells (AID 1963823). Also: nearly all actives have a fitted effect of over 40% in size. A digest of the protocol: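 Read-out: CellTiter-Glo luminescence. Exposure: 72 hr, 37 C, 5% CO2, 95% humidity. Cells: MV4-11 without SYK inhibitor history, 500/well, qHTS format.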
A general note: Quantitative high-throughput screening tests each substance at several concentrations.

A short description of assay [2]: Viability qHTS for spleen associated tyrosine kinase inhibitor (SYKi) drug resistant MV4-11 cells (AID 1963824). Also: nearly all actives have a fitted effect of over 35% in size. A digest of the protocol: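 SYK-inhibitor-resistant MV4-11 AML cells were seeded at 500 per well onto compound and cultured 72 hours (37 °C, 5% CO2). CellTiter-Glo was then added, and after 10 min at room temperature, luminescence gave viability.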
The nature of assay [3]: Quantitative highthroughput screen to assess conditional lethalithy of NOMO1 cells grown in RPMI1640 with dialyzed fetal bovine serum (RPMI+ds) (AID 1963877). Also: nearly all actives have a fitted effect of over 30% in size.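 As to Viability: series mostly up to about 46 µM; 100% = DMSO control wells and 0% = empty wells.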 A digest of the protocol: (§1)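 Each medium arm—HPLM with 10% dialyzed FBS, or RPMI1640 with 5 mM glucose and 10% untreated or dialyzed FBS—was screened against an 11-point, 3-fold compound titration for 48 h at 37 °C, with CellTiter-Glo luminescence as endpoint.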

Assay [4] in a line: Quantitative highthroughput screen to assess conditional lethalithy of NOMO1 cells grown in Human Plasma-Like Medium with dialyzed fetal bovine serum (HPLM+ds) (AID 1963878). Also: nearly all actives have a fitted effect of over 35% in size.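 As to Viability: 100% = DMSO wells and 0% = empty wells on each plate.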 In outline: as §1
Assay [5] in a line: Quantitative highthroughput screen to assess conditional lethalithy of P12 Ichikawa cells grown in Human Plasma-Like Medium with dialyzed fetal bovine serum (HPLM+ds) (AID 1963879). Also: nearly all actives have a fitted effect of over 35% in size. As to Viability: series mostly up to about 46 µM. The settings on record: Potency: viability. A digest of the protocol:
as §1

Assay [6] can be described thus: Quantitative highthroughput screen to assess conditional lethalithy of P12 Ichikawa cells grown in RPMI1640 with untreated serum (RPMI+s) (AID 1963881). Also: nearly all actives have a fitted effect of over 35% in size.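 As to Viability: series mostly up to about 46 µM; 100% = DMSO wells and 0% = empty wells without cells.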 The settings on record: Potency: viability. In outline: as §1
The nature of assay [7]: Quantitative highthroughput screen to assess conditional lethalithy of SEM cells grown in Human Plasma-Like Medium with dialyzed fetal bovine serum (HPLM+ds) (AID 1963882). Also: nearly all actives have a fitted effect of over 35% in size. As to Viability: series mostly up to about 46 µM. In outline: as §1
A short description of assay [8]: Quantitative highthroughput screen to assess conditional lethalithy of SEM cells grown in RPMI1640 with unreated serum (RPMI+s) (AID 1963883). Also: nearly all actives have a fitted effect of over 35% in size.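 As to Viability: 100% = DMSO wells and 0% = empty wells without cells.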 In outline: as §1
A short description of assay [9]: Quantitative highthroughput screen to assess conditional lethalithy of SEM cells grown in RPMI1640 with dialyzed fetal bovine serum (RPMI+ds) (AID 1963884). Also: nearly all actives have a fitted effect of over 35% in size.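 As to Viability: series mostly up to about 46 µM; 100% = DMSO control wells and 0% = empty wells without cells.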 In outline:
as §1

Assay [10] in a line: Cellular viability qHTS for adrenocortical cancer (ACC) cell line SW-13 (AID 1963989). Also: nearly all actives have a fitted effect of over 65% in size.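 As to activity (max response): cells grown in serum-free medium with ITS supplement; % is scaled to controls: 0 for no effect and ±100 for the full control effect.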 The settings on record: SW-13 ACC cells viability, CellTiter-Glo, 48 h; activity (max response): stronger effect = lower value. In outline: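 48 h treatment, SW-13 in ITS/DMEM serum-free; doses up to 46 uM; readout CellTiter-Glo luminescence; curve fit four-parameter logistic.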
A short description of assay [11]: Cellular viability qHTS for adrenocortical cancer (ACC) cell line NCI-H295R (AID 1963990). Also: nearly all actives have a fitted effect of over 60% in size. A digest of the protocol: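 Compound titrations (up to 46 uM final) are applied to NCI-H295R cultures for 48 h at 37C. Viable cell number is estimated by CellTiter-Glo signal, normalised to DMSO and doxorubicin controls.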
The nature of assay [12]: Quantitative highthroughput screen to assess conditional lethalithy of P12 Ichikawa cells grown in RPMI1640 with dialyzed fetal bovine serum (RPMI+ds) (AID 1963880). Also: nearly all actives have a fitted effect of over 35% in size.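 As to Viability: 100% = DMSO wells and 0% = empty wells on each plate.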 The settings on record: Potency: P12-Ichikawa viability. In outline:
as §1
Potency is read from the fitted curve at half-maximal effect.

Take `CNC[C@H](O)c1ccc(O)c(O)c1`: the Potency entry in assay [1], in assay [2], in [3], in assay [4], in [5] and in [6] was “inactive” in each case. Moreover, the Potency entry in assay [7], in assay [8], in assay [9] and in [11] was “inactive” in each case. Also, the activity (max response) in assay [10] was -16.4% (inactive) and -3.87% (inactive).

Take `CCOC(=O)[C@H](CCc1ccccc1)N[C@H]1CS[C@H](c2cccs2)CN(CC(=O)O)C1=O`: the Potency in assay [1] was 7.42 µM (active); in [2], 13.3 µM (active) and 5.9 µM (active); in [3], 13.2 µM (active); in assay [4], 5.26 µM (active); in assay [5], 8.33 µM (active); in [12], 14.8 µM (active). The Potency in assay [6] is 9.35 µM (active). The Potency result in assay [7], in [9] and in [11] was “inactive” each time. In assay [10], the activity (max response) is 6.33% (inactive) and 0.504% (inactive).

For the compound `CC(C)[C@H](CO)Nc1nc(Nc2cccc(Cl)c2)c2ncn(C(C)C)c2n1`, the Potency in assay [1] is 2.59 µM (active); in assay [2] it was 3320 nM (active); in [3] it was 2.35 µM (active); in [4], 0.743 µM (active); in assay [5], 4.18 µM (active); in [12], 5.9 µM (active). Besides, the Potency was 8.33 µM (active) in [6]; 1.32 µM (active) in assay [7]; 0.418 µM (active) in assay [9]; 22.4 µM (active) in assay [10]; 20 µM (active) in [11].

For `Oc1ccc(OCc2ccccc2)cc1`, the Potency in assay [1] is 5.9 µM (active); in [2], “inactive and 8.33 µM (active)”; in [3], 18.7 µM (active); in assay [5], 7.43 µM (active); in [6], 3.72 µM (active). In assay [10], the activity (max response) is 12.2% (inactive). Besides, the Potency result in assay [11] was “inactive”.

As to `CCN(CCO)CCCOc1ccc2c(Nc3cc(CC(=O)Nc4cccc(F)c4)[nH]n3)ncnc2c1`, the Potency in assay [1] was 0.0411 µM (active); in [2], 186 nM (active); in assay [3] it was 0.105 µM (active); in assay [5], 0.166 µM (active); in assay [12] it was 0.187 µM (active); in assay [6], 0.148 µM (active). Besides, the Potency is 0.296 µM (active) in assay [7], 0.264 µM (active) in [8], 0.235 µM (active) in assay [9] and 20 µM (active) in [10].

Turning to `Cc1cn(CCN2CCN(c3ccccc3-c3cc(C#N)cc(C(=O)NCCCN4CCCC4)c3)CC2)c2ccccc12`, the Potency in assay [1] is 3.72 µM (active); in assay [2] it was 3.66 µM (active) and 3.32 µM (active); in assay [3] it was 10.5 µM (active); in assay [4], 8.31 µM (active); in assay [5] it was 8.31 µM (active); in assay [12], 7.41 µM (active). In addition, the Potency in assay [7] is 6.6 µM (active); in assay [8] it was 13.2 µM (active); in [10], 22.4 µM (active); in assay [11], 5.62 µM (active).

With `CC(Oc1ccc(O)cc1)(P(=O)(O)O)P(=O)(O)O`, the Potency result in [1], in [2] and in assay [11] was “inactive” in each case. Further, the figures for the Potency in assay [3] and in assay [4] were 26.4 µM (active) and 13.2 µM (active), respectively. Besides, the activity (max response) in assay [10] was 1.35% (inactive).

Consider `CCCCc1oc2ccccc2c1C(=O)c1cc(I)c(OCCN(CC)CC)c(I)c1`, for which the Potency is 18.8 µM (active) and 16.6 µM (active) in assay [1]; 23.7 µM (active) and 18.6 µM (active) in [2]; 20.9 µM (active) in [3]; 31.6 µM (active) in assay [10]; 22.4 µM (active) in [11]. The Potency result in assay [5], in assay [12], in assay [6], in [7] and in assay [9] was “inactive” each time.

For the compound `O=C(CCCCCCNC(=O)c1cnc(N(c2ccccc2)c2ccccc2)nc1)NO`, the Potency is 2.95 µM (active) in assay [1]; 2350 nM (active) in assay [2]; 16.6 µM (active) in assay [3]; 14.8 µM (active) in [4]; 6.62 µM (active) in [5]; 5.9 µM (active) in assay [12]. In addition, the Potency in [6] is 7.43 µM (active); in assay [7], 7.43 µM (active); in assay [8], 5.9 µM (active); in assay [9], 7.43 µM (active); in assay [10], 15.8 µM (active); in assay [11], 14.1 µM (active).

As for `NS(=O)(=O)c1cccc2c1C(=O)c1cccc(O)c1C2=O`, the Potency in [1] is 0.525 µM (active); in assay [2], 468 nM (active); in assay [3], 23.5 µM (active); in assay [4], 20.9 µM (active); in assay [5], 26.4 µM (active); in assay [12], 26.4 µM (active). Also, the Potency was 6.62 µM (active) in assay [7]; 1.48 µM (active) in assay [8]; 0.372 µM (active) in assay [9]; 1.26 µM (active) in assay [10]; 0.631 µM (active) in assay [11].

`Cc1cnc(Nc2cccc(CN3CCOCC3)c2)nc1Nc1cccc(S(=O)(=O)NC(C)(C)C)c1`: the Potency was 0.0934 µM (active) in [1] and 186 nM (active) in [2]. Besides, the Potency result in [3], in [4] and in [11] was “inactive” in each case. Further, in assay [10], the activity (max response) is -8.11% (inactive).

Consider `CC1(C)CCC(c2ccc(Cl)cc2)=C(CN2CCN(c3ccc(C(=O)NS(=O)(=O)c4ccc(N[C@H](CCN5CCOCC5)CSc5ccccc5)c(S(=O)(=O)C(F)(F)F)c4)cc3)CC2)C1`, for which the Potency in assay [1] was 116 nM (active) and 332 nM (active); in assay [2], 32.6 nM (active) and 118 nM (active); in [3], 0.264 µM (active); in assay [5] it was 0.118 µM (active); in assay [12] it was 0.264 µM (active); in assay [7] it was 0.0833 µM (active). The Potency in [8] and in assay [9] was 0.0526 µM (active) each time. For the same compound, the activity (max response) in assay [10] is 11.1% (inactive). Besides, the Potency result in [11] was “inactive”.

For the compound `NNC(=O)c1ccncc1`, the Potency result in [1], in assay [2], in assay [3], in assay [4], in assay [7] and in [8] was “inactive” in each case. Besides, in [11], the Potency entry was “inactive”. The Potency in [5] was 16.6 µM (active). Besides, in assay [10], the activity (max response) is 13.1% (inactive) and -0.369% (inactive).
